G9a inh: blocks human histone lysine methyltransferase G9a; Q96KQ7; G9a H3K9 monomethylation, AlphaScreen, 2 h; Potency, µM (doses to about 102 µM), without a hit: at the top dose activity, negative = inhibition, hits mostly inhibitors; 350,000 tested, 8.8% active; note: potency is the fitted concentration of half-maximal effect; % is set by controls: 0 for no effect and ±100 for the full control effect; nearly all actives have a fitted effect of over 75% in size
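Using a bead-based AlphaScreen, monomethylated H3K9 product from 2 h room-temperature reactions (G9a 20 nM, peptide 500 nM, SAM 20 uM) was detected with 0.5 ug/mL rabbit anti-H3K9me1 antibody.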
CtBP-E1A blk: CtBP/E1A binding inhibition; AlphaScreen GST-E1A/His-CtBP binding, 1536-well; stronger effect = lower value; activity change, % (concentration not given with the values); 340,000 tested, 0.49% active; AID 651724; in the data active = activity change below about -65%; inconclusive = mostly about -30% to -63%; note: % is set by controls: 0 for no effect and ±100 for the full control effect
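Protein mix (5X: 125 nM each GST-E1A, His-CtBP) was incubated with pinned compound 2 h at 37 deg C in dark, in 50 mM Tris pH 8.0 buffer with 300 mM NaCl. Glutathione donor and nickel acceptor beads followed; AlphaScreen signal read after 1 h.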
HP1b binding inh: blocks HP1-beta chromodomain binding to methylated histone tails; AID 540317; 390,000 tested, 0.56% active; AlphaScreen HP1-beta / biotin-H3K9me3 peptide binding; Potency, µM (doses to about 114 µM), inactives show top-dose activity change, negative = inhibition, actives largely listed as inhibitors; note: potency is the fitted concentration of half-maximal effect; nearly all actives have a fitted effect of over 70% in size
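AlphaScreen: HP1-beta (50 nM) preformed 30 min with biotin-H3(1-18)K9me3 peptide (50 nM) in PBS pH 7.4, 0.01% Tween-20. Compound added for 30 min at RT, then streptavidin donor/nickel chelate acceptor beads (10 ug/mL) for 30 min.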
JMJD2A Tudor inh: inhibitors of human JMJD2A Tudor domain; AlphaScreen JMJD2A-Tudor / H3K4me3 peptide binding; Potency, µM (titrated, usually from 114 µM), for the others: at the top dose activity change, negative = inhibition, hits mostly inhibitors; 390,000 tested, 4.4% active; AID 504339; note: potency is the fitted concentration of half-maximal effect; % is set by controls: 0 for no effect and ±100 for the full control effect; nearly all actives have a fitted effect of over 50% in size
Target sequence (O75164 whole entry, looked up, the tested form may be a part): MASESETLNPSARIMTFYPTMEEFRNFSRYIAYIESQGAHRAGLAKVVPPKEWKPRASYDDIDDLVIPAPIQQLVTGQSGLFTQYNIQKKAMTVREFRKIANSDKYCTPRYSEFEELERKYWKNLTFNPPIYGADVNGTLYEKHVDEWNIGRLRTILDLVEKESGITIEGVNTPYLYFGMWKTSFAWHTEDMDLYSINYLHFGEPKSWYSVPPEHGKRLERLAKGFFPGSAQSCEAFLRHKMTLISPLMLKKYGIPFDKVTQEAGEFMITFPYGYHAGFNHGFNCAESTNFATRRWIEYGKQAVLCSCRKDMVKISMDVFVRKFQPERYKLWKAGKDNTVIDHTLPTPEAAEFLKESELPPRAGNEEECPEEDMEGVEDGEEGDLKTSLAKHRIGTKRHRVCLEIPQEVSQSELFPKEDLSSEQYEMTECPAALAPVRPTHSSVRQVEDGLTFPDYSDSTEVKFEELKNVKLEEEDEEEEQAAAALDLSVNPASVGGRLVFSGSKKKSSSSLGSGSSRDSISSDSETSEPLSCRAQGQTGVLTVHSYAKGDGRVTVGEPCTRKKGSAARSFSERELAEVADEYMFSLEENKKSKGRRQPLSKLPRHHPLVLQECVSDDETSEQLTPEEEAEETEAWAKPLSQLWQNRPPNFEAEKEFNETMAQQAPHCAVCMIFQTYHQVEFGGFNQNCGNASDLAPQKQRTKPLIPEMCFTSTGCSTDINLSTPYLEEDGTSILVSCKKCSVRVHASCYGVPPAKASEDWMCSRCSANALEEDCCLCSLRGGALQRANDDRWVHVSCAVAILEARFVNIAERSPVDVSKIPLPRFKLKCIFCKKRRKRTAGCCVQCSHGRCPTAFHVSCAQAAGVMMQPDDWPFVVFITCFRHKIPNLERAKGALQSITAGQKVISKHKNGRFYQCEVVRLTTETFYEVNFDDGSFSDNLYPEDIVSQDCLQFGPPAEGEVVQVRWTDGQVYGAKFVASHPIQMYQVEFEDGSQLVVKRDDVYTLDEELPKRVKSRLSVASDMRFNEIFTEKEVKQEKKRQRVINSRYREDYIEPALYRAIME
BAZ2B inh: BAZ2B (human) inhibition | AlphaScreen BAZ2B-H3K14Ac peptide displacement | 360,000 tested, 4.4% active | AID 504333 | Potency, µM (doses to about 114 µM), without a hit: at the top dose activity change, negative = inhibition, most hits filed as inhibitors; note: potency is the fitted concentration of half-maximal effect; % is set by controls: 0 for no effect and ±100 for the full control effect; nearly all actives have a fitted effect of over 60% in size
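Inhibition is scored as reduced AlphaScreen emission. The BAZ2B/b-H3(5-23)K14Ac complex (50 nM each) in PBS pH 7.4, 0.01% Tween-20 meets compound (up to 110 uM) for 30 min at RT before bead addition.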
Six1-Eya2 inh: inhibitors of human Six1/Eya2 interaction; 360,000 tested, 0.56% active; AlphaScreen GST-Six1/His-Eya2 binding, biochemical; stronger effect = lower value; activity change, % (no concentration beside the values); Q15475+O00167; in the data active = activity change below about -65%; inconclusive = mostly about -30% to -63%; note: % is set by controls: 0 for no effect and ±100 for the full control effect
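GST-Six1 + His-Eya2 (5X stock: 250/500 nM); Tris pH 8.0, 300 mM NaCl, 0.05% BSA, 0.02% Tween 20; GSH donor/Ni acceptor beads; 1 h 37 °C dark; AlphaScreen readout.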
Starred values were filed as active, the others as inactive; ? = inconclusive; . = no result given; [ ] = remark or other dose. This is a sample that favours compounds with a hit; in the whole collection about 10% have one here. Unless noted, calls come from the whole dose curve; as a rule, active = well fitted inhibition curve with a large enough effect; inconclusive = small, poorly fitted or top-dose-only effect; inactive = no such curve, though single readings can be large or run the other way.

SMILES | G9a inh | CtBP-E1A blk | HP1b binding inh | JMJD2A Tudor inh | BAZ2B inh | Six1-Eya2 inh
Cc1ccc2onc(CNC(=O)N3CCN(c4cc(Cl)ccc4C)CC3)c2c1 | -1%[59 µM] | . | 22% | -14% | -28% | .
C#CCOCCOCCOCCNc1nc(N2CCN(C(=O)CCCCCCCCCCNC(=O)[C@H](CCCCN)n3cc(C[C@@H](C)CC)nn3)CC2)nc(N2CCN(C(=O)CCCCCCCCCCNC(=O)[C@H](CCCN=C(N)N)n3cc(C[C@@H](C)CC)nn3)CC2)n1 | -38%[2.33 µM] | -27 | 50µM* | 35µM* | 50µM* | -5
Cc1ccc(NC(=O)c2ccc(F)cc2F)cc1 | . | 3 | 33% | -1% | . | 7
COC(=O)c1cc2sc(Cl)cc2n1Cc1nc(-c2ccccc2F)oc1C | -20%[59 µM] | . | 24% | -1% | 1% | .
Cc1cccn2c(Nc3ccc4c(c3)OCCO4)c(-c3ccc(Br)o3)nc12 | 11µM* | . | ? | 22µM* | 11µM* | .
Cc1cc(=O)n2nc(N(C)CC(=O)NCc3ccc(Cl)cc3)sc2n1 | 3%[59 µM] | . | 26% | -4% | 3% | .
COc1ccc(S(=O)(=O)Nc2cc(Sc3ncn[nH]3)c(O)c3ccccc23)cc1 | 1.6µM* | 8 | ? | 5.6µM* | 45µM* | -13
O=C(O)c1c2c(nc3ccc(Cl)cc13)CCC2 | 40µM* | 4 | 14% | -23% | ? | 1
CCCOc1ccc(CNC(=O)CCCn2nc(C)c3sc4ccccc4c3c2=O)cc1 | -39%[59 µM] | . | 29% | -8% | -31% | .
S=c1[nH]ncn1-c1ccccn1 | ? | -4 | ? | 20µM* | ? | -4
Cc1ccc(C)c(NC(=O)CCS(=O)(=O)c2cccc3nsnc23)c1 | -35%[59 µM] | . | 27% | -6% | 2% | .
Cc1ccc(C(=O)NCCn2cc(SCC(=O)Nc3nnc(C)s3)c3ccccc32)cc1 | 50µM* | -4 | 36% | -22% | -6% | 1
Cc1cc(N2CCN(C)CC2)nc2ccc(NC(=S)N3CCCCCC3)cc12 | 56µM* | . | 0%[57 µM] | -35% | -34% | 0
CCOc1ccc(NC(=O)CN2C(C(=O)OC)=C(c3ccccc3)c3cc(Cl)ccc3S2(=O)=O)cc1 | -9%[59 µM] | . | 17% | -6% | -4% | .
COc1ccc(OC)c(N(C)S(=O)(=O)c2ccc3c(c2)NC(=O)CC(=O)N3)c1 | 2%[59 µM] | . | 48% | -5% | -2% | .
CCc1nnc(NS(=O)(=O)c2ccc(N/C=C\C(=O)c3cccc(OC)c3)cc2)s1 | 50µM* | -15 | 29% | -13% | -38% | -3
CC(C)C(=O)N(c1cc2sc(=O)oc2c2ccccc12)S(=O)(=O)c1cccs1 | 1.8µM* | -16 | -2% | ? | 50µM* | ?
O=S(=O)(O)c1cccc2c(N=Nc3ccc(O)c4ncccc34)cccc12 | 10µM* | -92* | 22µM* | 25µM* | 22µM* | 32
Cc1ccc(-c2ccc(=O)n(CC(=O)Nc3ccc(C(C)C)cc3)n2)cc1 | -30%[59 µM] | . | 37% | -8% | -2% | .
COC(=O)CN1C(=O)S/C(=C/c2ccc(N3CCCCC3)o2)C1=O | 27%[0.501 µM] | 23 | ? | 35µM* | 45µM* | 0
c1cncc(-c2ccc3ncnc(NCc4ccc5c(c4)OCO5)c3c2)c1 | 0%[12.7 µM] | . | 26% | -33% | -30% | .
CC(=Nc1ccc(C)cc1C)c1sc2ccccc2c1O | ? | . | 20% | 56µM* | ? | -6
O=C1C(=O)N(Cc2ccncc2)C(c2cccc(O)c2)/C1=C(\O)c1ccc2c(c1)OCCO2 (stereo not drawn) | 45µM* | -7 | 13% | -22% | ? | 2
O=C(N/C(=C/c1ccc(Br)cc1)C(=O)N1CCOCC1)c1ccco1 | -7% | 3 | 23% | 3% | -7% | -2
CC(C(=O)Nc1ccccc1C(=O)N1CCCC1)n1nnc2ccccc21 (stereo not drawn) | 18µM* | 3 | 3% | -11% | 5% | 0
SMILES | G9a inh | CtBP-E1A blk | HP1b binding inh | JMJD2A Tudor inh | BAZ2B inh | Six1-Eya2 inh
COc1ccc(NC(=O)c2cc([N+](=O)[O-])ccc2NC(=O)CNCc2ccccn2)c(OC)c1 | 28µM* | -17 | -1% | 79µM* | ? | ?
CCc1ccccc1NC(=O)c1cnc(N2CCCCC2)c2ccccc12 | 22%[59 µM] | . | 30%[57 µM] | -1% | 7% | .
COc1cc2c(cc1NC(=O)c1cccc([N+](=O)[O-])c1)oc1ccccc12 | 50µM* | 4 | -14% | -17% | 4% | 7
COc1ccc2[nH]c(C)c(CCN(Cc3cccs3)C(=S)Nc3cccc(F)c3)c2c1 | ? | 1 | -19% | ? | ? | -18
COc1ccc(-c2ccc3c(c2)S(=O)(=O)c2cccc(C(=O)N4CCN(c5ccccn5)CC4)c2C3=O)cc1OC | . | 2 | . | . | . | -19
O=C(Oc1cccc(C(=O)N2CCOCC2)c1)c1ccc(Br)cc1 | -10%[59 µM] | 6 | 17% | -14% | 23% | 2
CC1=CC(C)(C)Nc2ccc(OC(=O)C(C)N3C(=O)c4ccccc4C3=O)cc21 (stereo not drawn) | 10µM* | ? | ? | ? | 22µM* | ?
COc1ccccc1Nc1nc2c(s1)CCC2 | 25µM* | -6 | -5% | -22% | -36% | -3
Cc1cccc(C)c1NC(=O)CN1C(=O)S/C(=C\c2cccn2C)C1=O | 5%[59 µM] | -7 | 21% | -9% | 6% | -2
Cc1cc(C)n(-c2nc3cc(Cl)ccc3nc2Nc2ccc(CC(=O)O)cc2)n1 | 16%[59 µM] | . | 54% | -6% | 9% | .
Cc1cc2c(s1)c1cnn(Cc3ccc(C#N)cc3)c(=O)c1n2C | . | . | . | -3% | . | .
CCN(CC)c1ccc(CN2CCC(C(=O)NCc3ccc(C)cc3)CC2)cc1 | . | -9 | ? | 20µM* | -13% | -22
CCOC(=O)c1c[nH]c2c(Cl)ccc(Cl)c2c1=O | -1%[59 µM] | -27 | 23% | -14% | -9% | -26
OC(COc1ccccc1)CN1CCN(C(c2ccccc2)c2ccccc2)CC1 (stereo not drawn) | 11% | -14 | 9% | -33% | ? | -11
O=[N+]([O-])c1ccc(N2CCN(c3ccc(O)cc3)CC2)cn1 | 11µM* | -22 | ? | ? | ? | -18
NC(=O)C(=O)NN=C1C2CC3CC(C2)CC1C3 | 45µM* | 0 | 1% | ? | -35% | 8
COc1cc(CN(C(=O)COc2ccc(F)cc2)c2ccccn2)cc(OC)c1OC | 0%[59 µM] | . | 19% | -9% | -11% | .
Cc1c(C(=O)NCC2COc3ccccc3O2)oc2ccc(S(=O)(=O)N3CCOCC3)cc12 (stereo not drawn) | 50µM* | 1 | 6% | -29% | 4% | 2
O=C(CCC1N=C2c3ccccc3N=C(SCc3ccc(F)cc3)N2C1=O)NC1CCCCC1 (stereo not drawn) | -3%[59 µM] | . | 41% | -15% | -2% | .

Source: PubChem BioAssay (National Center for Advancing Translational Sciences (NCATS))
